Values without a mark were called inactive. Results filed as inconclusive are left out. Calls of active or inactive are those of the source. Unless noted, calls come from the whole dose curve; as a rule, active = well fitted curve in either direction with a large enough effect (not every such curve was filed as active); inconclusive = small, poorly fitted or top-dose-only effect, or another doubt; inactive = flat fitted curve, though single readings scatter.
Columns and labels:
[1] = target: Lysosomal acid glucosylceramidase (Homo sapiens) (UniProt P04062); assay: Glucocerebrosidase-p2 (AID 348; in the data active = potency below about 10 µM; note: potency is the fitted concentration of half-maximal effect); details: purified GBA, blue fluorogenic substrate, 40 min
Chain of Lysosomal acid glucosylceramidase (Homo sapiens) (P04062 whole entry, looked up): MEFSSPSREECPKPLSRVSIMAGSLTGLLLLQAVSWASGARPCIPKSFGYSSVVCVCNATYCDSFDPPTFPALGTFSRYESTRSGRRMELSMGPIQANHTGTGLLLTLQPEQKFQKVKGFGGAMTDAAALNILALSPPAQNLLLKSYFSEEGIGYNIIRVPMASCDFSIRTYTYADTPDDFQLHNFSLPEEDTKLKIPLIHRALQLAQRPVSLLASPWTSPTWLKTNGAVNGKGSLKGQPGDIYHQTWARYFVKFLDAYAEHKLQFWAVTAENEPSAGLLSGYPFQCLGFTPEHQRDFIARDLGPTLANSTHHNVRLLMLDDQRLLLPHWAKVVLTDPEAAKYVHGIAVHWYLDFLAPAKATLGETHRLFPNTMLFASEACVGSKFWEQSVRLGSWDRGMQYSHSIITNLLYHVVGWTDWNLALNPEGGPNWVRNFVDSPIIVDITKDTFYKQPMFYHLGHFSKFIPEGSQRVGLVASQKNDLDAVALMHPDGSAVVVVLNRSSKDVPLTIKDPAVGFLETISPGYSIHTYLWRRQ
Summary of the method: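 Normal human glucocerebrosidase (0.2 nM) with blue fluorogenic substrate (80 uM final) in citrate/phosphate pH 5.9 with 10mM sodium taurocholate, 0.01% tween-20; 40 min RT, NaOH/glycine stop; fluorescence Ex 365/Em 440; AC50 from a titration from 0.6 nM upwards.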

[2] = AP1 Signaling Pathway (AID 357); details: ME-180 AP-1-bla reporter, EGF-induced, beta-lactamase ratio, 5 h; at 7.69 µM (top of the series) unless noted; note: % is set by controls: 0 for no effect and ±100 for the full control effect
Summary of the method: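 AP-1-bla ME-180 cells with beta-lactamase reporter under AP-1 response element, stimulated with EC50 EGF; compounds titrated, 5 hours at 37 degrees Celsius. CCF4 read at 460/530 nm ratio; positive and negative modulators judged by AC50.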

[3] = target: Cytochrome P450 1A2 (Homo sapiens) (UniProt P05177); assay: p450-cyp1a2 (AID 410; calls by dose curve; note: potency is the fitted concentration of half-maximal effect;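 for activity change, negative = inhibition: -100% = full effect of reference inhibitor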); details: recombinant CYP1A2, luciferin-ME demethylation, luminescence; series mostly up to 57 µM
Chain of Cytochrome P450 1A2 (Homo sapiens) (P05177 whole entry, looked up): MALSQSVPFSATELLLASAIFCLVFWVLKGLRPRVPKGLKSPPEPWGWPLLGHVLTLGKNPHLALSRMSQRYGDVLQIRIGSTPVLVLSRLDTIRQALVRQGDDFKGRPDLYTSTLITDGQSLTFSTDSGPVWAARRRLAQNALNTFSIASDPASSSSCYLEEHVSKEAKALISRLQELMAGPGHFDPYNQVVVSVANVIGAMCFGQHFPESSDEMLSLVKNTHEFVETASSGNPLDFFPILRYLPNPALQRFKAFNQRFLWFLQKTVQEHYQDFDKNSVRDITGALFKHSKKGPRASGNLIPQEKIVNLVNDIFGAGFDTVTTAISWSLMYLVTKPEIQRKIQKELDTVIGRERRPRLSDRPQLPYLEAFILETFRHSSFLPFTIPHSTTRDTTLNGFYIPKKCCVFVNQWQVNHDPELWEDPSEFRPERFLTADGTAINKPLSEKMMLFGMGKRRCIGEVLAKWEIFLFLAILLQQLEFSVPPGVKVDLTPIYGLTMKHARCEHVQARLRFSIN
Summary of the method: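 20nM CYP1A2, 100uM Luciferin-ME (=Km), 100mM KPO4; cpd 10 min RT; +NADPH regen, 60 min RT; stop/detect 20 min; luminescence. Normalized to furafylline 57 uM = full inhibition.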

[4] = NFAT Signaling Pathway (AID 444); details: Jurkat NFAT-bla M1, carbachol, beta-lactamase ratio, 5 h; at 7.69 µM (top of the series) unless noted;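 note: carbachol stimulus at about its EC50 of 1 µM final; % is set by controls: 0 for no effect and ±100 for the full control effect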
Summary of the method: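 Jurkat cells carrying an NFAT-driven β-lactamase reporter and co-transfected muscarinic M1 receptor were treated with compound plus carbachol (1 uM final, an EC50 level) for 5 h at 37 °C. CCF4 loading followed for 1 h at RT; 460/530 nm ratio gave %activity.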

[5] = Stat Signaling Pathway (AID 446); details: ME-180 SIE beta-lactamase reporter, IL-6 stimulated, 5 h; at 7.69 µM (top of the series) unless noted;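 note: ME-180 cervical cancer cells given 40 pM IL-6 alongside compound; SIE-controlled beta-lactamase reporter measured as 460/530 nm FRET emission ratio; % is set by controls: 0 for no effect and ±100 for the full control effect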
Summary of the method: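 Normalization used AC90 stimulation (300 pM IL-6) and AC90 inhibition (125 nM pan-JAK inhibitor at 40 pM IL-6). The underlying signal is SIE-driven beta-lactamase in ME-180 cells after 5 h IL-6 exposure with compound.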

[6] = target: Glucocorticoid receptor (Homo sapiens) (UniProt P04150); assay: GR-EFC Redistribution (AID 451; calls by dose curve; note: potency is the fitted concentration of half-maximal effect); details: CHO-K1 GR-EFC translocation, beta-gal luminescence, 2 h
Chain of Glucocorticoid receptor (Homo sapiens) (P04150 whole entry, looked up, the tested form may be a part): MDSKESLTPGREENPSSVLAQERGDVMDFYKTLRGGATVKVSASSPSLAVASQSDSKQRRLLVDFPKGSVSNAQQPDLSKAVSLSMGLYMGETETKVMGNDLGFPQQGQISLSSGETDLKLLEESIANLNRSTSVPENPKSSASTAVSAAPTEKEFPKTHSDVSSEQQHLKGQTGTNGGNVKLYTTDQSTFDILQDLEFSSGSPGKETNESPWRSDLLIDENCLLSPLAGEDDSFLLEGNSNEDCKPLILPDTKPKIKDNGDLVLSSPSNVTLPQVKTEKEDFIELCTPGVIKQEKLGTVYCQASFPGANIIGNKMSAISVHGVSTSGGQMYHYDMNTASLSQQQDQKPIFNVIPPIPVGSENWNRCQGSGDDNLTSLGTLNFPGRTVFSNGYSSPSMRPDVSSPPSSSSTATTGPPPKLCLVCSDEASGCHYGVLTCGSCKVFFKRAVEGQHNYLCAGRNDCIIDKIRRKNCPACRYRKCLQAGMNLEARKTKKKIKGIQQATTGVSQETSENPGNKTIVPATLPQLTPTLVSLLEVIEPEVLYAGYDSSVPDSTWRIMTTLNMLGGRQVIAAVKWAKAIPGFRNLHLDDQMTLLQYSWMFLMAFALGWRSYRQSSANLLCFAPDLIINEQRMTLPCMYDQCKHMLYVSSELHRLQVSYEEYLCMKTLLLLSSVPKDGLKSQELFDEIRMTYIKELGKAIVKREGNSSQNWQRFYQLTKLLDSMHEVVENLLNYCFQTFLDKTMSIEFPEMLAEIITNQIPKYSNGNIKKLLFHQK
Summary of the method: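 CHO-K1 cells stably expressing nuclear-localized β-gal enzyme acceptor and GR fused C-terminally to the enzyme donor fragment; ligand-driven nuclear translocation restores β-gal by complementation. Compounds titrated up to 46 uM final, 2 h at 37 °C; luminescence read.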

[7] = target: Mitogen-activated protein kinase 10 (Mus musculus) (UniProt Q61831); assay: JNK3 AlphaScreen Assay (AID 530); details: JNK3 lysate, c-Jun phosphorylation; series mostly up to 57.1 µM;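 note: kinase came from lysate of stimulated human HepG2 cells; signal reports phosphorylation of biotinylated GST-cJun 1-79 at Ser73 with 10 µM ATP; % is set by controls: 0 for no effect and ±100 for the full control effect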
Summary of the method: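 Biotinylated GST-cJun(1-79) served as substrate for JNK3 in HepG2 lysates stimulated with IL-1beta and TNF-alpha. ATP was 10 uM final, pH 7.6. Ser73 phosphorylation was quantified by AlphaScreen (680 nm excitation).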

[8] = target: 3',5'-cyclic-AMP phosphodiesterase 4B (Homo sapiens) (UniProt Q07343); assay: qHTS Assay for Inhibitors of PDE-IV (AID 607; active = well fitted activation curve with a large enough effect in the main read-out, with a control signal flat, not every such curve was filed as active; note: % of control where 0% means no effect); details: HEK293 ACTOne CNG channel cells, membrane potential fluorescence; series mostly up to 22.9 µM
Chain of 3',5'-cyclic-AMP phosphodiesterase 4B (Homo sapiens) (Q07343 whole entry, looked up): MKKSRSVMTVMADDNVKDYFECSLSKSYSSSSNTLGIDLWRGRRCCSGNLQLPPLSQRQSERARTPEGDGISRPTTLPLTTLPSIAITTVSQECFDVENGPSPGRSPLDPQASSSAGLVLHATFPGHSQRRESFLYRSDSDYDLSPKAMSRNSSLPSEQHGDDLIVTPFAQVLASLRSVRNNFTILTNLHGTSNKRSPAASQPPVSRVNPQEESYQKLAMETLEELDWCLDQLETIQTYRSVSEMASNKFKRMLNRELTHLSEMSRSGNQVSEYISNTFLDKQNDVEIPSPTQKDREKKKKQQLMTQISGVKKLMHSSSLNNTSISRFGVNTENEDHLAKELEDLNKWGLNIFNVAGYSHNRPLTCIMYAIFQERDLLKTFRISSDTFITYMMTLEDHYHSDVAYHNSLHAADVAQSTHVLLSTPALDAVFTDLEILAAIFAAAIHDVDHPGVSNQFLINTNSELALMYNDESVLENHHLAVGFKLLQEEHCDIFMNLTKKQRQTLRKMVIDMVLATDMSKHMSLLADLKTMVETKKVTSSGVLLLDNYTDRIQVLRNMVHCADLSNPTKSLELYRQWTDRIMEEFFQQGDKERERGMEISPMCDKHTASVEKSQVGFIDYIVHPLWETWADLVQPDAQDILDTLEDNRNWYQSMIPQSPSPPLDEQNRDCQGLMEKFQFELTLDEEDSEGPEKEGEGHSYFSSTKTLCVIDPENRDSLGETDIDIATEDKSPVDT
Summary of the method: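 HEK293 ACTOne cells with CNG channel (1000/well), endogenous PDE4; membrane potential dye, compounds up to 22.9 uM final. Fluorescence Ex 535/Em 590; RO 20-1724 (100 uM final) as reference.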

[9] = target: Cytochrome P450 3A4 (Homo sapiens) (UniProt P08684); assay: qHTS Assay for Activators of Cytochrome P450 3A4 (AID 885; active = well fitted curve in the direction sought with a large enough effect; an effect the other way counts as inactive or inconclusive; note: nearly all actives have a fitted effect of over 65% in size; note: potency is the fitted concentration of half-maximal effect); details: recombinant CYP3A4, Luciferin-PPXE luminescence, 60 min; series mostly up to 57.1 µM
Chain of Cytochrome P450 3A4 (Homo sapiens) (P08684 whole entry, looked up): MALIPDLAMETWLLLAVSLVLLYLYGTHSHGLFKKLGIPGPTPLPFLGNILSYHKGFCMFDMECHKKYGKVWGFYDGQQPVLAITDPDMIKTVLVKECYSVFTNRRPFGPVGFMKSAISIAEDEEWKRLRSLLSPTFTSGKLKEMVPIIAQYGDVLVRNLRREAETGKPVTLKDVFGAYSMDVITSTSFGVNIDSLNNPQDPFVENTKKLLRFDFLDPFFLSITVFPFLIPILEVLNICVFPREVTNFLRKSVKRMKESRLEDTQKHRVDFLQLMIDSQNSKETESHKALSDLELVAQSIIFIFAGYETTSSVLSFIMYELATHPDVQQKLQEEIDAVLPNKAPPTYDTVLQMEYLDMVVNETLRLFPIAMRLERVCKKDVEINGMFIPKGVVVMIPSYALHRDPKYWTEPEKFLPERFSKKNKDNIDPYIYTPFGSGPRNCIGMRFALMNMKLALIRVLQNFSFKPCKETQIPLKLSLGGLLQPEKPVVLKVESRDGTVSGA
Summary of the method: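 Human CYP3A4 dealkylates Luciferin-PPXE to luciferin, which luciferase detection converts to light. Substrate was at its KM (25uM), buffer 200mM KPO4, reaction 60 min at RT.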

[10] = Primary qHTS for small molecule stabilizers of the endoplasmic reticulum resident proteome: Secreted ER Calcium Modulated Protein (SERCaMP) assay (AID 1508630; active = well fitted curve in the direction sought with a large enough effect; an effect the other way counts as inactive or inconclusive; note: % is set by controls: 0 for no effect and ±100 for the full control effect); details: SH-SY5Y GLuc-SERCaMP (Gaussia luciferase released on ER calcium loss) secretion, thapsigargin, luminescence; series mostly up to 38.4 µM
Summary of the method: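 The SH-SY5Y reporter protocol was run at 3 concentrations up to 38.3 uM (primary) or 11 concentrations (follow-up): 16 h compound, 100 nM thapsigargin for 4 h, then extracellular luciferase luminescence.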

[11] = target: Cytochrome P450 3A4 (Homo sapiens) (UniProt P08684); assay: qHTS Assay for Inhibitors and Substrates of Cytochrome P450 3A4 (AID 884; active = well fitted curve in the direction sought with a large enough effect; an effect the other way counts as inactive or inconclusive; note: nearly all actives have a fitted effect of over 50% in size; note: potency is the fitted concentration of half-maximal effect); details: recombinant CYP3A4, Luciferin-PPXE luminescence; series mostly up to 57.1 µM
Summary of the method: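 Luminescent readout of luciferin produced by CYP3A4 (20 nM) dealkylation of Luciferin-PPXE, 25 uM (its KM). NADPH-driven reaction ran 60 min at RT after 10 min compound preincubation; data scaled to 57 uM ketoconazole as 100% inhibition.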

[12] = qHTS Assay for Identification of Small Molecule Agonists for Hypoxia Response Element Signaling Pathway (AID 914; active = well fitted activation curve with a large enough effect in the signal ratio, with a control signal flat, not every such curve was filed as active; the % refers to the signal ratio; note: % of control where 0% means no effect); details: ME-180 (cervical carcinoma) HRE-bla reporter, beta-lactamase ratio, CoCl2, 17 h; activation: stronger effect = higher value
Summary of the method: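 HRE-bla ME-180 cells, overnight plating in Opti-MEM with 0.5% dialyzed FBS; cpd titration + EC50 CoCl2, 17 h, 37 degrees Celsius; CCF4 2.5 h RT; 460/530 nm ratio; AC50.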

[13] = target: Cytochrome P450 2C19 (Homo sapiens) (UniProt P33261); assay: qHTS Assay for Inhibitors and Substrates of Cytochrome P450 2C19 (AID 899; active = well fitted curve in the direction sought with a large enough effect; an effect the other way counts as inactive or inconclusive; note: potency is the fitted concentration of half-maximal effect; nearly all actives have a fitted effect of over 60% in size); details: recombinant CYP2C19, luciferin-H EGE luminescence; series mostly up to 57.1 µM
Chain of Cytochrome P450 2C19 (Homo sapiens) (P33261 whole entry, looked up): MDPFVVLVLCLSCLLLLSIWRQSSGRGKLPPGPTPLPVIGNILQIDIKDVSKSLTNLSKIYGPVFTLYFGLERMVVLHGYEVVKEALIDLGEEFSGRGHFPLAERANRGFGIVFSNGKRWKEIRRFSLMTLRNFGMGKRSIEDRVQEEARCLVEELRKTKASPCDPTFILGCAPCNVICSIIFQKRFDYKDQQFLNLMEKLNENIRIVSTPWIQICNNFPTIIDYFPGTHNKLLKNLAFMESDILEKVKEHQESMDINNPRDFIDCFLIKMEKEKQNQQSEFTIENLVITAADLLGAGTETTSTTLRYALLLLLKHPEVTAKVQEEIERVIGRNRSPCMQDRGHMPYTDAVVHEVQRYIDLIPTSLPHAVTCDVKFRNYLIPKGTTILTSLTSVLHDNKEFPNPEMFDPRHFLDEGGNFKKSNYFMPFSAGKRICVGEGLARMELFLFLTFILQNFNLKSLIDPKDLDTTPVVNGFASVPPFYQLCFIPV
Summary of the method: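 NADPH-dependent conversion of Luciferin-H EGE (10uM, at KM) by 5nM enzyme in 50mM KPO4, 60 min at 37C following 10 min compound preincubation. Stopped with luciferin detection buffer; luminescence read after 20 min.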

Structure (SMILES) | Potency [1] [µM] | activity change, negative = inhibition [2] [%] | Potency [3] | activity change, negative = inhibition [4] [%] | activity, negative = inhibition [5] [%] | Potency [6] [µM] | Potency [7] | Potency [8] | Potency [9] | outcome [10] | Potency [11] | activation [12] [%] | Potency [13]
COc1ccc(NC(=O)N2CC3(CCN(S(=O)(=O)c4ccccc4)CC3)C2)cc1 | > 11.4 | -1.69 | inactive | 10.6 | -2.28 | > 46 | inactive | inactive | inactive | inactive | – | – | –
CC(C)NC(=O)N1CCCC2(CCN(C(=O)c3csnn3)CC2)C1 | > 11.4 | 3.46 | inactive | -7.86 | 2.78 | > 46 | inactive | inactive | inactive | inactive | – | – | –
COc1ccc(NC(=O)N2CCCC3(CCN(C(=O)c4ccco4)CC3)C2)cc1 | > 11.4 | -17.6 | inactive | 7.9 | -11.8 | > 46 | inactive | inactive | inactive | inactive | – | – | –
O=C(Nc1ccccc1)N1CCC2(CC1)CCN(C(=O)c1cccc(F)c1)CC2 | > 11.4 | 2.8 | 10 µM (active) | 14.6 | -12.9 | > 46 | inactive | inactive | 12.6 µM (active) | inactive | inactive | -13.7 | –
O=C(c1cccc(F)c1)N1CCC2(CC1)CN(c1ccc(-c3ccccc3)cc1)C2 | > 11.4 | 9.76 | inactive | -5.75 | -20.4 | > 46 | inactive | inactive | 2.51 µM (active) | inactive | inactive | – | –
O=S(=O)(c1ccccc1)N1CCC2(CCCN(c3cccc(-c4ccccc4)c3)C2)CC1 | > 11.4 | 7.43 | inactive | -13.9 | -0.269 | > 46 | inactive | inactive | inactive | inactive | 3.98 µM (active) | – | –
O=C(c1cccc(F)c1)N1CCC2(CC1)CCN(c1ncccn1)CC2 | > 11.4 | -6.18 | 10 µM (active) | 2.49 | -11.5 | > 46 | inactive | inactive | 7.94 µM (active) | inactive | inactive | – | –
CC(=O)N1CCC2(CCCN(Cc3nccs3)C2)CC1 | > 11.4 | 3.8 | inactive | -6.07 | 6.5 | > 46 | inactive | inactive | inactive | inactive | – | – | 5.01 µM (active)
O=C(c1cccc(F)c1)N1CCC2(CC1)CCN(c1ccc(-c3ccccc3)cc1)CC2 | > 11.4 | 4.61 | inactive | 0.978 | -7.26 | > 46 | inactive | inactive | 12.6 µM (active) | inactive | inactive | – | –
COc1ccc(C(=O)N2CCC3(CC2)CCN(c2ncccn2)CC3)cc1 | > 11.4 | 3.18 | inactive | 0.535 | 4.32 | > 46 | inactive | inactive | 5.01 µM (active) | inactive | inactive | – | –
COc1ccc(C(=O)N2CCC[C@@]3(CCN(C(=O)Nc4cccc(C#N)c4)C3)C2)cc1 | > 11.4 | -11.5 | inactive | 16.6 | 1.52 | > 46 | inactive | inactive | inactive | inactive | 7.94 µM (active) | – | –
CC(C)NC(=O)N1CCCC2(CCN(C(=O)c3cccn3C)CC2)C1 | > 11.4 | 4.84 | inactive | -17.7 | 14.5 | > 46 | inactive | inactive | inactive | inactive | – | – | –
COc1ccc(NC(=O)N2CC3(CCN(C(=O)c4ccncc4)CC3)C2)cc1 | > 11.4 | 0.578 | inactive | 10.9 | 6.73 | > 46 | inactive | inactive | inactive | inactive | – | – | –
COc1ccc(C(=O)N2CCC3(CCN(Cc4ccncc4)CC3)CC2)cc1 | > 11.4 | -7.79 | inactive | -24.2 | 11.1 | > 46 | inactive | inactive | inactive | inactive | – | – | –
